# Assay outcomes (PubChem BioAssay)
# AHR act = AHR activators, primary screen, cell-based, luminescence, luciferase reporter, human | actives 2.5% (n = 320,000) | Aryl hydrocarbon receptor (Homo sapiens), P35869 | activation, % at 5 µM | AID 2796, 2010 | AHR-responsive luciferase reporter cells; in the data active = activation above about 47%;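 also: 0% = vehicle wells and 100% = reference agonist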
# Target sequence (P35869 whole entry, looked up): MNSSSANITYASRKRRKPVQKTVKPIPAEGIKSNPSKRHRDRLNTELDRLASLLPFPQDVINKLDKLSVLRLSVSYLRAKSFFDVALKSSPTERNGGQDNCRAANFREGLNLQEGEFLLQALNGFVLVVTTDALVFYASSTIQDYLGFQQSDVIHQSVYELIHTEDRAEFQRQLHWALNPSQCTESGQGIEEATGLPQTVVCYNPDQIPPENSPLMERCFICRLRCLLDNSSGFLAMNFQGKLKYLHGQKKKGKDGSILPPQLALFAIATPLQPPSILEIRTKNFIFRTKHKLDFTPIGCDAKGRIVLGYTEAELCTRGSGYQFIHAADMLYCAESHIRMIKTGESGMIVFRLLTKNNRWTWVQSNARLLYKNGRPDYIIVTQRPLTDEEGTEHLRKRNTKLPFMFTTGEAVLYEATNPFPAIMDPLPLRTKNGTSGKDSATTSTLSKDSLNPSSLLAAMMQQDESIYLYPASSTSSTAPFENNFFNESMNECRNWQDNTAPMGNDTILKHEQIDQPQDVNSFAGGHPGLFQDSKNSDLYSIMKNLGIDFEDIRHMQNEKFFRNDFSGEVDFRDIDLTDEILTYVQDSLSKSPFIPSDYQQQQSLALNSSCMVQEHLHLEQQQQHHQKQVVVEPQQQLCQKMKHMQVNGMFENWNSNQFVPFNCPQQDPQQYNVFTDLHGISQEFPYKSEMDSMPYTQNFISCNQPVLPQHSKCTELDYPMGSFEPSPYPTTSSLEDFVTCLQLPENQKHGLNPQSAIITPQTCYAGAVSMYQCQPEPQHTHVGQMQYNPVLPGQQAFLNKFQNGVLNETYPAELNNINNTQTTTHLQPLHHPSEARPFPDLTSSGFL
# ALR H2O2 inh = inhibitors of human ALR sulfhydryl oxidase, primary screen, biochemical, H2O2 detection, HRP-luminol luminescence, single point | purified ALR, DTT oxidation | FAD-linked sulfhydryl oxidase ALR (Homo sapiens), P55789 | actives 3.8% (n = 290,000) | inhibition, % (concentration not given with the values);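 active = mean replicate inhibition above about 79%, with every replicate also reaching it, limit read from the data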
# A1 inh = caspase 3/7 activation in MEF A1-2A-BIM cells, primary screen, A1 inhibitor project, cell-based, luminescence, HTS | Caspase-Glo 3/7 luminescence, 3 h; percent of clofoctol response, vehicle zero | caspase activation, % (concentration not given with the values) | actives 0.066% (n = 330,000) | AID 2462, 2010;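 active = over half of replicate activation scores above 10%, or exactly half above 10 with the replicate mean above 10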
# Efflux pump mplx = inhibitors of Candida efflux pumps in yeast, primary screen, S. cerevisiae, Nile Red, multiplex; S. cerevisiae Candida pump triplex; actives 0.44% (n = 330,000); inhibition, % at 10 µM; AID 485275, 2010;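 active = plate passing quality check with inhibition over a set limit, or well fluorescence over plate mean plus 4 SD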;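 also: Nile Red retained in pooled yeast measured as flow cytometry median fluorescence; 0% = buffer negative control and 100% = Enniatin B positive control; higher means more Nile Red kept so more efflux inhibition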
# SUMO Mot1 rescue = yeast Mot1-301 growth rescue at high temperature, primary screen, SUMOylation pathway inhibitor project, S. cerevisiae, ATP luminescence, 38.5C. S. cerevisiae Mot1-301 growth rescue; percent above DMSO median, 100 means doubled. AID 2716, 2010. actives 1% (n = 320,000). growth rescue, % at 18.8 µM;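 active = every valid replicate shows activation above 250% relative to neutral control wells; inactive = the rest, any valid replicate at or below 250%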;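 also: OY570 slx delta 5 strain wells were the positive control but not used for scaling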
# VLA-4 inh = inhibition in human VLA-4 binding assay, primary screen, VLA-4 allosteric modulator project, MLPCN library, flow cytometry, VLA-4 expressing cells | ligand binding flow cytometry | inhibition, % (about 7 µM as worked out from the volumes in the protocol) | actives 0.2% (n = 330,000); in the data active = inhibition above about 50%
# Active calls of the source: *; i = inactive; nt = not tested or not shown. Hits are enriched below; roughly 7.2% of the tested compounds scored in any of these assays.
SMILES,AHR act,ALR H2O2 inh,A1 inh,Efflux pump mplx,SUMO Mot1 rescue,VLA-4 inh
COc1cccc(NC(=S)N2CCN(C)CC2)c1,-1,nt,1,0,-3,-5
Nc1n[nH]c(N)c1N=Nc1ccc2c(c1)OCO2,48*,nt,-2,0,24,30
CC1(C)CN(c2ccccc2)N(C(=O)c2ccc(F)cc2)C1=O,0,100*,1,0,14,3
CCOC(=O)c1c(/N=C/c2cc(C)ccc2O)sc2c1CCN(C)C2,11,98*,0,0,5,-6
Fc1cccc(Nc2ncnc3sc4c(c23)CCC4)c1,25,12,1,1,22,-4
COc1nc(NCCN2CCOCC2)nc(Nc2ccccc2)n1,19,-6,0,0,-23,16
O=C(O)CC1(CC(=O)Nc2cc3ccccc3cn2)CCCCC1,-4,0,1,0,18,-4
Cc1nnc(NC(=O)c2sc3ccccc3c2Cl)s1,48*,8,-2,0,86,-3
O=C(Nn1c(O)c(C=C2N=c3ccccc3=N2)sc1=S)c1ccccc1Cl,16,40,-1,1,-9,-9
COc1ccccc1NCCC(=O)OCC(=O)Nc1cc([N+](=O)[O-])ccc1F,0,93*,0,0,39,-8
O=C(CCc1nc2ccccc2c(=O)[nH]1)Nc1cccc(S(=O)(=O)N2CCOCC2)c1,2,nt,0,0,-6,-3
CC(C)(C)C(=O)NC(=S)Nc1sc2c(c1C#N)CCCCC2,59*,13,0,0,15,0
COc1ccc(NC(=O)c2[nH]c(C)c(C(C)=O)c2C)cc1,61*,-3,-2,0,7,10
S=c1[nH]ncn1NCc1ccc(Cl)cc1Cl,-2,89*,1,0,8,4
Cc1cc(C)c2sc(NC(=O)C3=COCCO3)nc2c1,30,-1,-9,0,0,-12
Cc1cc(C)n2c(Nc3ccc4c(c3)OCCO4)c(-c3ccc(C)o3)nc2n1,8,nt,-1,0,-17,7
CC(=O)N1c2ccc(S(=O)(=O)N3CCCCC3)cc2CC1C(=O)Nc1cccc(C)c1 (stereo not given),0,-2,0,0,195,3
COc1ccc(NC(=O)C(=O)NCCO)cc1Cl,59*,-2,1,0,-3,-2
Cc1ccc(Sc2ncnc3onc(C)c23)cc1,-3,99*,1,0,-20,-4
Cc1ccc(C(=O)Nc2cccc(C(F)(F)F)c2)cc1NC(=O)c1c[nH]c2cc(C(F)(F)F)ccc2c1=O,58*,-4,0,0,0,14
O=S(=O)(c1cccnc1)N1CCn2cccc2C1c1ccccc1F (stereo not given),-1,1,0,0,29,-36
Cc1ccc(CN2C(=O)CCC2C(=O)N2CCN(c3ccc(F)cc3)CC2)cc1 (stereo not given),1,91*,1,0,-7,3
Cc1ccc(C(=O)Nc2ccccc2N2CCCC2)cc1S(=O)(=O)N1CCOCC1,2,98*,-2,0,-1,-7
Cc1nc2ccc(S(=O)(=O)NC(C(=O)NC3CCCC3)C(C)C)cc2s1 (stereo not given),-1,96*,1,0,-8,27
COc1ccccc1S(=O)Cc1ccc(C(=O)NC2CCCC2)o1 (stereo not given),2,94*,0,0,269,15
SMILES,AHR act,ALR H2O2 inh,A1 inh,Efflux pump mplx,SUMO Mot1 rescue,VLA-4 inh
CC1CCC2C(C1)Nc1c(C(=O)O)cccc1C2(C)C (stereo not given),1,98*,0,0,-9,1
O=C(Oc1coc(CSc2ncccn2)cc1=O)c1cccc([N+](=O)[O-])c1,0,97*,1,0,12,10
CCN(CC)S(=O)(=O)c1cc(NS(=O)(=O)c2cccs2)ccc1C,-2,1,0,0,14,-4
CC1CC(C)CN(C(=S)Nc2ccc(SC(F)F)cc2)C1 (stereo not given),6,-5,0,0,30,4
COc1ccc(NC(=O)CSc2nc3[nH]c(=O)[nH]c(=O)c3s2)cc1OC,-1,99*,0,0,-4,17
COC(=O)c1ccc(N=Nc2c(C)[nH]n(-c3ccccc3)c2=O)cc1,78*,-1,-1,0,4,0
CCNC(=S)NNC(=O)c1cc(-c2cccnc2)nc2ccccc12,31,88*,-7,0,-14,0
Cc1ccsc1C(=O)Nc1nc2ccccc2[nH]1,111*,-2,-7,0,-11,2
C=CCc1c(C)nc(C)nc1N/N=C/c1ccc([N+](=O)[O-])cc1,78*,26,0,0,196,-5
O=C/C=C/c1coc2ccc3ccccc3c2c1=O,10,nt,0,0,12,6
CN(C(=O)c1ccc(=O)n(Cc2ccc(Cl)cc2)c1)c1ccccc1,-2,-12,1,0,-1,2
CN(C)/C=C1\N=C(c2cccs2)OC1=O,0,93*,0,0,-22,-4
Cc1c(C(=O)NCc2ccccn2)oc2ccc(Br)cc12,48*,-2,0,0,24,5
CC(=O)c1cc(C#N)c(SCc2ccc([N+](=O)[O-])cc2)nc1C,5,-1,1,0,51,-2
CCSc1n[nH]c2nc3c(c(=O)n12)C1(CCCC1)Cc1ccccc1-3,51*,2,0,0,18,23
CCOC(=O)Cc1c(C)nc2cc(-c3ccc(Cl)cc3)[nH]n2c1=O,58*,-17,1,0,0,3
CCOCCCNc1nc2c(C)cccn2c(=O)c1/C=C1\SC(=S)N(CC(C)C)C1=O,-7,-1,1,0,-28,i
CSc1ccc(CNc2ncc(-c3cccc([N+](=O)[O-])c3)n2C)cc1,0,98*,1,0,65,2
COc1ccc2nc(N=Nc3ccc(O)c4ccccc34)sc2c1,73*,nt,-1,0,-11,nt
Cc1cccc(N2CCN(C(=O)CCN3C(=S)NC(C)(C)CC3C)CC2)c1C (stereo not given),0,nt,1,0,614*,-3
O=C(CC1Nc2ccccc2NC1=O)NCCCN1CCCCCC1 (stereo not given),2,2,0,0,0,-9
O=C(O)c1c(C(=O)O)c(-c2ccc(Br)cc2)n2c1CSC2,2,98*,0,0,0,11
